Compound activity deposited in PubChem BioAssay by Sanford-Burnham Center for Chemical Genomics.
CYP2C19 inh: blockers of cytochrome P450 2C19 activity – biochemical, luminescence, ADME assay, primary screen. P33261. CYP2C19 Supersomes, luciferin-H EGE luminescence, 30 min. inhibition, % at 5 µM. hit rate 21% among 96,000;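 active = CYP2C19 inhibition above a set limit at 5 µM in the primary screen, cut at about 50% in these data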
Target sequence (P33261 whole entry, looked up): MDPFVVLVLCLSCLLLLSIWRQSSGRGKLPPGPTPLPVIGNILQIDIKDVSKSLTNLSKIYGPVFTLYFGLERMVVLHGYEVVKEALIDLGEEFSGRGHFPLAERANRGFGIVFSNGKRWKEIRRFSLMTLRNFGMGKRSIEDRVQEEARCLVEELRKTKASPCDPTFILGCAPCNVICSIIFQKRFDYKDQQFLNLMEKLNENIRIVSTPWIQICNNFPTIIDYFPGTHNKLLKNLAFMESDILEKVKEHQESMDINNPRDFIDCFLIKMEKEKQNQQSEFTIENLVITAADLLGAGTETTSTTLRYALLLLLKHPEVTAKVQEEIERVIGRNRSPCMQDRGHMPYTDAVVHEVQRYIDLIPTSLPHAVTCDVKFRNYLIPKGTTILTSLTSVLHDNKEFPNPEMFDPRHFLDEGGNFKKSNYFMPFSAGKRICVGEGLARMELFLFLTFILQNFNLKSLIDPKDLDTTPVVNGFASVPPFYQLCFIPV
CYP2C9 inh: blockers of cytochrome P450 2C9 activity – biochemical, luminescence, ADME assay, primary screen | P11712 | CYP2C9 Supersomes, luciferin-H conversion | inhibition, % at 5 µM | hit rate 20% among 96,000 | AID 777, 2007;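 active = blocking of liver enzyme CYP2C9 beyond about 50% at 5 µM, limit read from the data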
CYP2C9 activ: human CYP2C9 activators, primary screen, biochemical, luminescence; activation factor at 5 µM; AID 1024, 2008; hit rate 1.4% among 96,000; recombinant CYP2C9, luciferin-H conversion; stronger effect = higher value; factor 1 = untreated enzyme, 0 = blocked; Cytochrome P450 2C9 (Homo sapiens), P11712;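 active = activation factor of 2 or more for CYP2C9 at a 5 µM dose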
CYP2C19 act: human CYP2C19 activators, primary screen, biochemical, luminescence | activation factor at 5 µM | recombinant CYP2C19, luciferin-H EGE luminescence; stronger effect = higher value; 0 = fully inhibited enzyme, 1 = untreated enzyme | Cytochrome P450 2C19 (Homo sapiens), P33261 | 96,000 tested, under 10 active;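 active = activation factor of at least 2 at 5 µM in the primary screen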
Pyk2 oligo antag: antagonists of Pyk2 self-association, primary screen, Q293 cells, FERM NanoBiT luminescence, HTS; Protein-tyrosine kinase 2-beta (Homo sapiens), Q14289; stronger effect = lower value; z-score (the deposit names both 25 µM and 10 µM); hit rate 0.83% among 99,000; AID 1347419, 2020;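 active = Z-score of -3 or lower, scaled per plate to the spread of control and sample wells; inactive = z-score above -3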;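 note: negative z-score means lost luminescence so less FERM oligomerization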
Each line names hits and unclear results; the compound was inactive in the other large screens. Most compounds without a hit are left out; they make up all but 28% or so of the library.

CCOC(=O)N1CCN(C(=O)c2ccc(CS(=O)(=O)c3c(Cl)cccc3Cl)o2)CC1	none (no result: Pyk2 oligo antag)
Cc1ccccc1C1CC(c2ccc(F)cc2)Nc2nc(N)nn21 (stereo not drawn)	CYP2C19 inh 69, CYP2C9 inh 84 (no result: Pyk2 oligo antag)
Cc1ccc(NC2=C(Cl)C(=O)OC2OC(=O)c2ccco2)cc1 (stereo not drawn)	CYP2C19 inh 50, CYP2C9 inh 91
O=C(N1CCN(Cc2ccccc2)CC1)C12CC3CC(CC(C3)C1)C2	CYP2C19 inh 98.6, CYP2C9 inh 72.5
Cc1ccc(-c2nc3cccnc3o2)cc1NC(=O)COc1ccc(Cl)cc1C	CYP2C9 inh 64
CCCC(=O)NC(Nc1cc(C(F)(F)F)ccc1Cl)C(Cl)(Cl)Cl (stereo not drawn)	none
Cc1noc(C)c1COC(=O)CCc1nc2ccccc2s1	CYP2C19 inh 58.8
Cc1cccc(N2CCN(C(c3ccccc3)c3nnnn3C(C)(C)C)CC2)c1C (stereo not drawn)	none (no result: CYP2C19 inh, CYP2C9 inh, CYP2C9 activ, CYP2C19 act)
CCN(CC)C(=O)Cn1nc(-c2ccccc2O)nc1SCC(=O)Nc1ccc(OC)cc1	CYP2C9 inh 68.6
COc1ccc(N2CCN(C(c3nnnn3CCc3ccccc3)C(C)C)CC2)cc1 (stereo not drawn)	none
CCOc1cc(S(=O)(=O)NC2CC2)c(OCC)cc1-n1cnnn1	CYP2C19 inh 79.9, CYP2C9 inh 95.3
CC(C)CCNC(=O)C1CCCCN1S(=O)(=O)c1ccc(F)cc1 (stereo not drawn)	none
Cc1cccc(OCC(=O)N/N=C/c2cc([N+](=O)[O-])ccc2N2CCOCC2)c1	none (no result: CYP2C19 inh, CYP2C9 inh, CYP2C9 activ, CYP2C19 act)
COc1ccc2cc(CCNC(=O)C3CC3)c(=O)[nH]c2c1	none
Cc1cc(/C=C(\C#N)C(=O)OCC(=O)NC(=O)NC(C)(C)C)c(C)n1CCC(C)C	CYP2C19 inh 92, CYP2C9 inh 98
COC(=O)CN(c1ccc2c(c1)OCCO2)S(=O)(=O)c1ccccc1	CYP2C19 inh 83.8, CYP2C9 inh 63.5
O=C(CCSc1ccc(Cl)cc1)NC12CC3CC(CC(C3)C1)C2	none
CC(=O)c1c(C)nc2nonc2c1N	none
CCOC(=O)c1sc(N)c(C#N)c1CSc1nnc(C2CCCCC2)n1N	CYP2C9 inh 78
COc1ccc(NC(=S)NC(NC(=O)/C=C/c2ccccc2)C(Cl)(Cl)Cl)cc1 (stereo not drawn)	CYP2C9 inh 80
Cc1ccc(-c2nc(C#N)c(NCCN3CCCCC3)o2)cc1	none
Cc1cc(C)c2c(N)c(C(=O)c3cccc(Cl)c3)sc2n1	none (no result: CYP2C19 inh, CYP2C9 inh, CYP2C9 activ, CYP2C19 act)
COc1ccc(N2C(=O)CC(n3c(CCCCO)nc4ccccc43)C2=O)cc1 (stereo not drawn)	none
CCOC(=O)C1=C(c2ccccc2)N=C2SCC(=O)N2C1c1ccc(OC)c(OC)c1 (stereo not drawn)	none
CCOc1ccc(S(=O)(=O)N2CCCCCC2)cc1	CYP2C19 inh 92
CCCCOc1ccc(OC(=O)c2cccnc2)cc1	none
CC1(C(=O)N(c2ccccc2)C(C(=O)NC2CCCC2)c2ccccn2)CC(=O)N=C2C=CC=CN21 (stereo not drawn)	none
CCCNS(=O)(=O)c1ccc(NC(=O)c2ccccn2)cc1	CYP2C19 inh 57.1, CYP2C9 inh 85.3
Nc1c(C(=O)c2ccc(F)cc2)oc2ccccc12	none (no result: CYP2C19 inh, CYP2C9 inh, CYP2C9 activ, CYP2C19 act)
O=C(NC1CCCC1)C1c2ccccc2C(=O)N1C1CCCCC1 (stereo not drawn)	none
CCOC(=O)c1csc(NC(=O)CSc2nnnn2-c2ccc(OC)cc2)n1	none
CCCCn1c2c(c(=O)n(C)c1=O)C(CC(=O)OCC(=O)Nc1cccc(C(F)(F)F)c1)C(=O)N2 (stereo not drawn)	CYP2C9 inh 86.4
O=C(NCc1cccnc1)C1CCN(S(=O)(=O)c2cccnc2)CC1	none
CC(=O)Nc1ccc2c(c1)nc(CCN1CCN(C)CC1)n2C	none
CCn1cc(C(=O)NCc2ccccc2)c(=O)c2cc(F)c(N3CCN(C(=O)c4ccco4)CC3)cc21	CYP2C19 inh 53, CYP2C9 inh 64
COCCNC(=O)CN(c1ccc(C)cc1)S(=O)(=O)c1ccccc1	none
CCOC(=O)C1CCN(C(=O)CN(c2ccc3c(c2)OCO3)S(C)(=O)=O)CC1	none
CCc1nc(SCC(=O)N2CCC(Cc3ccccc3)CC2)c2c(=O)n(C)c(=O)n(C)c2n1	none (no result: Pyk2 oligo antag)
CCc1ccc(-c2nn(-c3cc(Cl)ccc3[N+](=O)[O-])c(=O)c3ccccc23)cc1	none
CCOc1ccc(-n2c(=S)sc3c(=O)[nH]c(SCC(=O)N4CCC(C)CC4)nc32)cc1	CYP2C9 inh 97
NC(=O)CC1NC(=O)c2ccccc21 (stereo not drawn)	none
COc1ccccc1S(=O)(=O)n1cc(Cc2ccccc2)c(N)n1	none (no result: CYP2C19 inh, CYP2C9 inh, CYP2C9 activ, CYP2C19 act)
CCOC(=O)CN(C(=O)CCC(=O)Nc1cc(C)on1)C(C(=O)NC1CCCC1)c1cccnc1 (stereo not drawn)	none
CCC(C)[C@H](NC(=O)Nc1ccc2c(c1)OCCO2)C(=O)O (stereo partly drawn)	none
O=C(CCN1C(=O)COc2ccccc21)NCCN1CCOCC1	none
COc1ccc(OC)c(S(=O)(=O)n2nc(-c3ccccc3)cc2N)c1	none (no result: Pyk2 oligo antag)
N#Cc1cnn(-c2nc(SCc3ccccc3)nc3sc4c(c23)CCCC4)c1N	none
COc1ccc(C(C(=O)NC(C)(C)C)N(CC2CCCO2)C(=O)CCC(=O)Nc2cc(C)on2)cc1 (stereo not drawn)	CYP2C19 inh 51.1, CYP2C9 inh 83.5
COc1cccc(OCC(=O)Nc2ccc(OC)c(OC)c2)c1	CYP2C19 inh 50.8
COc1ccc(OC)c(NC(=O)CSc2nnc(N)s2)c1	CYP2C19 inh 50.3
COC(=O)COc1ccc(S(=O)(=O)NCc2ccncc2)cc1	CYP2C19 inh 99, CYP2C9 inh 70
NC(=O)CSc1nc2cc3c(cc2c(=O)n1CCCC(=O)NCc1ccc2c(c1)OCO2)OCO3	CYP2C9 inh 74.1
O=C(Cc1ccc(F)cc1)c1ccc(O)cc1O	CYP2C19 inh 53.0
CCOc1ccc(-n2c(SCC(=O)Nc3ccc4c(c3)OCO4)nc3ccccc3c2=O)cc1	CYP2C9 inh 62
O=C(Nc1ccccc1NC(=O)c1ccco1)c1ccco1	none
O=c1[nH][nH]c(C(F)(F)F)c1C=NCc1cccc(Cl)c1	CYP2C19 inh 68
COc1ccc(S(=O)(=O)N2CCCN(CCC(=O)Nc3cccc(C(F)(F)F)c3)CC2)cc1	none
COc1ccc(-n2nnnc2SCC(=O)Nc2nnc(C)s2)cc1	CYP2C9 inh 54
CCOC(=O)c1sc(NC(=O)CN2CCCC2)c(C(=O)OCC)c1C	none
O=C(NCCC1=CCCCC1)C1CCCN(S(=O)(=O)c2cccnc2)C1 (stereo not drawn)	CYP2C19 inh 58, CYP2C9 inh 54 (no result: Pyk2 oligo antag)
